RGS4 inh: Inhibitors of Regulator of G Protein Signaling (RGS) 4: qHTS; hit rate 0.039% among 390,000; Regulator of G-protein signaling 4 (Homo sapiens), P49798; Transcreener GDP fluorescence polarization, RGS4-accelerated GTP hydrolysis; AID 504845, 2011; Potency, µM (top dose mostly 114 µM), without a hit: top-dose activity change, negative = inhibition, most hits filed as inhibitors; further: potency means the concentration at half of the fitted maximal effect; nearly all actives have a fitted effect of over 75% in size
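MLSMR compounds (23 nl, pin-transferred) preincubated 10 min at room temperature with a 500nM (2x) first reagent, then RGS4 at 900nM (2x) plus Transcreener GDP mix added; fluorescence polarization (620/688 nm) read before and after 90 min at 30 °C.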
KCNH2 WT inh: qHTS for Inhibitors of KCHN2 3.1: Wildtype qHTS | Voltage-gated inwardly rectifying potassium channel KCNH2 (Homo sapiens), Q12809 | U2OS, BacMam KCNH2, thallium flux FluxOr; active compounds read low | activity change, % at 1.84 µM | hit rate 0.37% among 340,000 | AID 720551, 2013;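 active means maximum activity change below -70%; inconclusive means maximum activity change between -70% and -50%; inactive means maximum activity change above -50%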
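U2OS cells transduced with wild-type KCNH2 virus are loaded with FluxOr dye for 45 min, and thallium flux is measured in kinetic reads before and after stimulation buffer. Rate constants are normalized to DMSO controls.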
Pin1 inh: qHTS Assay to Find Inhibitors of Pin1; Peptidyl-prolyl cis-trans isomerase NIMA-interacting 1 (Homo sapiens), Q13526; Pin1 FP peptide displacement, HiFluor488, 10 min; Potency, µM (series often up to 115 µM), without a hit: at the top dose activity, negative = inhibition, hits mostly inhibitors; hit rate 0.009% among 390,000; AID 504891, 2011; active means well fitted inhibition curve with a large enough effect in the polarisation, with a control signal flat, not every such curve was filed as active; inconclusive means small, poorly fitted or top-dose-only effect, or effect the other way, or a change in a side signal; inactive means no such curve, though single readings can be large or run the other way; the % refers to the polarisation; further: potency means the concentration at half of the fitted maximal effect
KAT2A inh: qHTS Assay for Inhibitors of GCN5L2; GCN5L2 HAT assay, ThioGlo1 CoA-SH fluorescence; Potency, µM (top dose mostly 58.9 µM), for the others: at the top dose activity change, negative = inhibition, usual class: inhibitors; hit rate 0.21% among 390,000; further: potency means the concentration at half of the fitted maximal effect
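GCN5L2 (20 nM) in 50mM HEPES pH 7.5, 0.1mM EDTA, 0.01% Tween-20 preincubated 15 min with compounds at room temperature. Reaction started with H3(1-25) 75uM, acetyl-CoA 70uM, ThioGlo1 50uM; CoA-thiol fluorescence (Ex340/Em540) read at 0 and 20 min.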
KCNH2 3.1 block: qHTS for Inhibitors of KCHN2 3.1: Mutant qHTS; activity change, % (tested at about 1.8 µM); AID 720553, 2013; Potassium voltage-gated channel subfamily H member 2, brain isoform KCNH2 3.1 (human); U2OS KCNH2 3.1, thallium flux FluxOr; active compounds read low; hit rate 0.95% among 340,000;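 active means maximum activity change below -70%; inconclusive means maximum activity change from -70% to -50%; inactive means maximum activity change above -50%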;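 further: thallium influx rate constant from kinetic fluorescence after stimulation buffer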
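Thallium flux via FluxOr fluorescence (Red40 quencher, 45 min loading) in U2OS cells virally expressing the KCNH2 3.1 isoform (1.77 x 10^8 /mL virus, overnight at 37 C). Rate constants from 2-min kinetic reads post-stimulation, normalised to positive and negative controls.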
Tb PGK inh: qHTS Assay to Find Inhibitors of Phosphoglycerate Kinase. Phosphoglycerate kinase, glycosomal (Trypanosoma brucei brucei), P07378. Potency, µM (top dose mostly 57.5 µM), without a hit: at the top dose activity change, negative = inhibition, usual class: inhibitors. PGK/GAPDH coupled, Kinase-Glo luminescence, 60 min. hit rate 0.043% among 380,000; further: potency means the concentration at half of the fitted maximal effect; nearly all actives have a fitted effect of over 60% in size
Target sequence (P07378 whole entry, looked up): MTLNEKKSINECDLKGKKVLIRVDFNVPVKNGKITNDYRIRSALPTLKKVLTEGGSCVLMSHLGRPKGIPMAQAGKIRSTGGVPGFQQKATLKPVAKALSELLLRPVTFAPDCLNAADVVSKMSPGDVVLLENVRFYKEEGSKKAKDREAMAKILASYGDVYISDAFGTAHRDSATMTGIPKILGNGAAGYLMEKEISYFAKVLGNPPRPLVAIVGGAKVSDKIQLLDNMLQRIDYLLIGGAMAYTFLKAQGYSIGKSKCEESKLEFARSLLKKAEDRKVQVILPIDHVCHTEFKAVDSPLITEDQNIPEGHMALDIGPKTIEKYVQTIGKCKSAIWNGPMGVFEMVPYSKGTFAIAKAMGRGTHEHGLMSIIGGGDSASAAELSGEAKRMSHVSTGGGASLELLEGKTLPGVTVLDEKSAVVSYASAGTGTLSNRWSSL
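Recombinant glycosomal PGK reaction used 1,3-bisphosphoglycerate generated in-well by GAPDH (100nM final) in 100mM TEA pH 7.6, 5mM MgCl2, 0.01% Tween-20. After 60 minutes at room temperature, ATP was read by Kinase-Glo Plus luminescence end-point.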
Numbers without * were called inactive; i = inactive; ? = inconclusive; . = not tested or not shown; ! = not confirmed by another sample; [ ] = another dose, or the depositor's remark. Hits are enriched below; roughly 1.2% of the tested compounds scored in any of these assays. Unless noted, the call rests on the fitted dose curve; in most records, active means well fitted curve in the direction sought with a large enough effect; inconclusive means small, poorly fitted or top-dose-only effect, or another doubt; inactive means no such curve, though single readings can be large; an effect the other way counts as inactive or inconclusive. On the % scale 0 is the no-effect control and ±100 the full control effect.

SMILES	RGS4 inh	KCNH2 WT inh	Pin1 inh	KAT2A inh	KCNH2 3.1 block	Tb PGK inh
CCCc1cc(=O)oc2c3c(c(Cl)cc12)OCN(CCCO)C3	.	.	.	13µM*	.	.
O=C1CC(=O)N(Cc2ccco2)C(=S)N1	?	1	?	18µM*	8	?
CCc1ccccc1Nc1nc2cc(Cl)c(Cl)cc2nc1-n1nc(C)cc1C	4%	.	-2%	-11%	.	i
Nc1nc(-c2ccc3c(c2)OCCO3)c(CC(=O)O)s1	-14%	-14	8%	35µM*	-5	-2%
S=C(NCCc1ccccc1)N1CCN(C2CCCCC2)CC1	-19%	16	0%	-6%	-93*	-2%
CCOCC(=O)N1CCN(c2ccc([N+](=O)[O-])cc2)CC1	11%	-95*	5%	-12%	-73*	-6%
Cc1ccc(S(=O)(=O)N/N=C/c2ccc(OCC(=O)N3CCOCC3)cc2)cc1	-10%	0	-5%	-6%	-72*	4%
COc1cccc(C(NC(C)=O)c2ccc3cccnc3c2O)c1 (configuration not stated)	-11%[56.9 µM]	-82*	0%	8%	-5	-8%
Cc1cc(C)cc(NC(=S)N2CCC(NC(=O)C3CCCCC3)CC2)c1	9%	8	-10%	2%	-10	-6%
CC(Sc1nc2c(c(=O)[nH]1)CCCC2)C(=O)Nc1cc(C(F)(F)F)ccc1Cl (configuration not stated)	35%	.	-4%	-2%	.	.
CCOC(=O)c1c(-c2ccc(C)cc2)csc1NC(=O)c1cc2ccccc2oc1=O	0%	0	1%	-14%	-122*	-1%
N#Cc1ccc(S(=O)(=O)N2CCCN(c3nc4ccc(Cl)cc4s3)CC2)cc1	3%	-74*	4%	1%	-95*	0%
Cc1ccc(S(=O)(=O)Nc2cccnc2)cc1C	24%	5	1%	-3%	11	-4%
CCCC1CC(C(=O)N[C@H](C(C)O)C2OC(SC)[C@@H](O)C(O)C2O)N(C)C1 (some centres not stated)	.	.	.	-4%	.	.
c1ccc(-c2nn[nH]n2)c(Nc2cccc3c2CCCC3)c1	.	.	.	18µM*	.	.
Cc1csc2nc(NC(=O)c3ccccc3)sc(=O)c12	-20%	-2	186%	-20%	-79*	i
CCOc1ccc(NC(=O)NCCN2CCN(c3ccccc3F)CC2)cc1	15%	13	?	13%	-34	-2%
O=C(OCC1CCCO1)c1ccc2c(c1)N(Cc1ccccc1F)C(=O)c1ccccc1S2(=O)=O (configuration not stated)	-3%	.	17%	-5%	.	-7%
CCOC(=O)C1(CCOc2ccccc2)CCN(CC=C(C)C)CC1	-14%	20	-5%	2%	-3	i
Cc1nonc1C1CCCN1Cc1nc(-c2ccccc2Cl)oc1C (configuration not stated)	22%	3	9%	-9%	-94*	i
O=C(c1cnc(N2CCCCC2)c2ccccc12)N1CCN(c2ccc(Cl)cc2)CC1	35%	.	1%	-19%	.	6%
O=C1CC(N(CCc2ccccc2)C(=S)Nc2ccccc2)C(=O)N1c1ccccc1 (configuration not stated)	-7%	0	9%	-5%	16	-14%
CSc1nsc(SC)c1NC(=O)Nc1ccccc1C	?	-4	1%	-7%	-84*	i
CCCCCCCCCCOC(=O)Cn1c(COc2ccc(OC)cc2)[n+](C)c2ccccc21	-17%	-116*!	1%	-6%	-93*!	0%
COc1ccccc1C(=O)Nc1cc2c(cc1C(=O)O)OCCCO2	-9%	-2	-13%	-7%	-80*	-2%

Compound activity as filed in PubChem.
